Several values for one entry are separate records, joined by “and”; a condition that tells them apart may be missing. Identical values can stand only once. Records with an inconclusive call do not appear. Activity calls are given as the source filed them. Calls come from the whole dose curve; as a rule, active = well fitted activation curve with a large enough effect; inconclusive = small, poorly fitted or top-dose-only effect; inactive = no such curve, though single readings can be large or run the other way.
These molecules were tested against Cellular tumor antigen p53 (Homo sapiens) (UniProt P04637) (assay: Primary qHTS for small molecule compounds that upregulate eGFP-tagged delta133p53alpha (in N-terminal) cells. (AID 2060322;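 note: series mostly up to about 56 µM; 0% = DMSO vehicle and 100% = reference activator; nearly all actives have a fitted effect of over 75% in size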)). Details: NCI-H358 eGFP-delta133p53alpha fluorescence, 24 h; activation: active compounds read high.
Summary of the method: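 NCI-H358 cells pre-induced 24 h with 10 ng/ml doxycycline to express N-terminal eGFP-delta133p53alpha, then dosed 24 h at 37C without doxycycline; fixed, Hoechst-stained, GFP intensity by laser scanning cytometry, normalized to DMSO (0%) and 57.5 uM 5-azacytidine (100%).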

Cellular tumor antigen p53 (Homo sapiens), sequence (P04637 whole entry, looked up): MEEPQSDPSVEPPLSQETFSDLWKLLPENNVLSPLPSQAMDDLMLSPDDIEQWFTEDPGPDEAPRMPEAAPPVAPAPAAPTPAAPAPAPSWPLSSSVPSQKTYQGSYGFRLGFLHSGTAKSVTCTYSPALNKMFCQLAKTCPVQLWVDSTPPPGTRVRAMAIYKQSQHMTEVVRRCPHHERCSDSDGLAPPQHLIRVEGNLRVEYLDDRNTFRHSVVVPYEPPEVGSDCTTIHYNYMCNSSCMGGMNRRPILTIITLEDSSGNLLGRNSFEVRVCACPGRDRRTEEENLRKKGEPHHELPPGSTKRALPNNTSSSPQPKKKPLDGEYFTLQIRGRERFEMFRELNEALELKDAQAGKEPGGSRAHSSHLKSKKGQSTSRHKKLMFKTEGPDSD

SMILES	activation
Clc1ccc(C(c2ccc(Cl)cc2)C(Cl)(Cl)Cl)cc1	-11.9% (inactive)
CC(C)=CC1C(C(=O)OCN2C(=O)C3=C(CCCC3)C2=O)C1(C)C (stereo not given)	17.6% (inactive)
CCCCC(CC)COC(=O)c1ccccc1C(=O)OCC(CC)CCCC (stereo not given)	0% (inactive)
N#C[C@H](O[C@@H]1O[C@H](CO[C@@H]2O[C@H](CO)[C@H](O)[C@H](O)[C@H]2O)[C@H](O)[C@H](O)[C@H]1O)c1ccccc1	6.64% (inactive)
COC(=O)c1cncn1C(C)c1ccccc1 (stereo not given)	-29.3% (inactive)
FC(F)(F)c1cccc(C2=CCN(CCc3ccc4ccccc4c3)CC2)c1	-5.08% (inactive)
CC=C(C)C(=O)O[C@H]1C(C)=C2[C@@H]3OC(=O)[C@@](C)(O)[C@@]3(O)[C@@H](OC(=O)CCC)C[C@](C)(OC(C)=O)[C@@H]2[C@@H]1OC(=O)CCCCCCC	-0.0676% (inactive)
O=C(CCCN1CCC(n2c(=O)[nH]c3ccccc32)CC1)c1ccc(F)cc1	-4.18% (inactive)
O=C(O)c1ccnc2cc(C(OCCN3CCC(F)(F)CC3)c3ccccc3Cl)[nH]c12 (stereo not given)	-26.8% (inactive)
CC(C)NCC(O)c1ccc([N+](=O)[O-])cc1 (stereo not given)	16.4% (inactive)
C[C@@H]1CC[C@@]2(OC1)O[C@H]1C[C@H]3[C@@H]4CC=C5C[C@@H](O[C@@H]6O[C@H](CO)[C@@H](O[C@@H]7O[C@@H](C)[C@H](O)[C@@H](O)[C@@H]7O)[C@H](O)[C@@H]6O[C@@H]6O[C@@H](C)[C@H](O)[C@@H](O)[C@@H]6O)CC[C@]5(C)[C@@H]4CC[C@]3(C)[C@@H]1[C@H]2C	15.2% (inactive)
O=C1OC(c2ccc(O)c(S(=O)(=O)O)c2)(c2ccc(O)c(S(=O)(=O)O)c2)c2c(Br)c(Br)c(Br)c(Br)c21	25.4% (inactive)
CCC(=O)OC1CCC2C3CCC4=CC(=O)CC[C@@]4(C)C3CC[C@]12C (stereo not given in full)	14.6% (inactive)
C[C@]12CC[C@H]3[C@@H](CCC4=CC(=O)CC[C@@H]43)[C@@H]1CC[C@@H]2OC(=O)CCc1ccccc1	2.51% (inactive)
ClCc1cccc(Cl)c1	5.02% (inactive)
C=CCC1([C@H](C)CCC)C(=O)NC(=O)NC1=O	7.34% (inactive)
C[N+]1(C)[C@@H]2CC[C@H]1CC(OC(=O)C(CO)c1ccccc1)C2 (stereo not given in full)	25.4% (inactive)
NC(=O)CS(=O)C(c1ccccc1)c1ccccc1 (stereo not given)	-6.21% (inactive)
COc1ccc2c(c1)CN(C)CC2c1ccc(Cl)c(Cl)c1 (stereo not given)	10.8% (inactive)
C[C@H]1CNCCc2ccc(Cl)cc21	-8.37% (inactive)

SMILES	activation
CCCCCCC(=O)CCCCCC/C=C/C[C@@H](O)[C@H](O)[C@@](N)(CO)C(=O)O	5.86% (inactive)
O=C(N/N=C/c1ccc([N+](=O)[O-])o1)c1cc([N+](=O)[O-])cc([N+](=O)[O-])c1O	-6.21% (inactive)
COc1ccc2c3c1O[C@H]1[C@H](O)CC[C@H]4[C@@H](C2)N(C)CC[C@@]341	16.4% (inactive)
Sc1ccccc1Cl	-0.837% (inactive)
Clc1cccc(N2CCNCC2)c1	17.5% (inactive)
Clc1ccc(CO/N=C(\Cn2ccnc2)c2ccc(Cl)cc2Cl)c(Cl)c1	-8.37% (inactive)
CC1N=C(N)OC1c1ccccc1 (stereo not given)	-17.5% (inactive)
Cc1c(C(=O)c2cccc3ccccc23)c2cccc3c2n1[C@H](CN1CCOCC1)CO3	12.1% (inactive)
CC(C)NCC(O)c1ccccc1Cl (stereo not given)	21.8% (inactive)
NC(N)=NOCC[C@H](N)C(=O)O	-12% (inactive)
CN(C)CCc1ccc(O)cc1	-14.3% (inactive) and -6.21% (inactive)
O=c1n(Cl)c(=O)n(Cl)c(=O)n1Cl	6.21% (inactive)
CCCN(CCC)CCc1c[nH]c2ccccc12	22% (inactive)
CC(Cc1ccccc1)NCCCCl (stereo not given)	-27.6% (inactive)
CCCN(CCC)C(=O)Cc1c(-c2ccc(Cl)cc2)nc2ccc(Cl)cn12	29.3% (inactive)
CC(C)(N)Cc1ccccc1Cl	10.7% (inactive)
Cc1cc(O)ccc1Cl	-17.5% (inactive)
CC(C)NC(C)C	-1.69% (inactive)
CCCC1CCCCN1 (stereo not given)	-16.4% (inactive)
CCN(CC)CCOC(=O)C(C)(c1ccccc1)c1ccccc1	-8.47% (inactive)

Source: PubChem BioAssay (NCATS)
